# Test results from PubChem BioAssay (NCATS).
# Results filed as inconclusive are left out. Values without a mark were called inactive. Active and inactive are the calls of the source. The call rests on the fitted dose curve; in most records, active means well fitted inhibition curve with a large enough effect; inconclusive means small, poorly fitted or top-dose-only effect; inactive means flat fitted curve, though single readings scatter. Where a SMILES comes first, the peptide text is derived from it. [ ]: non-standard residue; d: D form. Hyp = O=C(O)[CH]1C[CH](O)CN1; Phe(ol) = N[CH](CO)Cc1ccccc1; Iva = CC[C](C)(N)C(=O)O; Aib = CC(C)(N)C(=O)O
# Tests used:
# HEK293 = test: Cytotoxic Profiling of Annotated Libraries Using Quantitative High-Throughput Screening (AID 1296008); conditions: Five cell lines viability, CellTiter-Glo ATP luminescence, 48-72 h; max response: stronger effect = lower value; further: potency means the concentration at half of the fitted maximal effect; on max response: on the % scale 0 is the no-effect control and ±100 the full control effect
# Procedure, shortened: (§1)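 Cytotoxicity was measured as CellTiter-Glo ATP luminescence, read after 10 min at room temperature. Compound treatment of the cells lasted 48 or 72 hr at 37 degrees Celsius in a qHTS format.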
# NIH3T3 = test: as above; conditions: Five cell lines viability, CellTiter-Glo ATP luminescence, 48-72 h; max response: stronger effect = lower value
# Procedure, shortened: as §1
# HaCat [1] = test: as above; conditions: Five cell lines viability, CellTiter-Glo ATP luminescence, 48-72 h; max response: stronger effect = lower value
# Procedure, shortened: as §1
# HACAT [2] = test: qHTS assay to identify novel small-molecules to repurpose for Merkel cell carcinoma treatment (AID 1296009); conditions: MCC and control cell lines, CellTiter-Glo viability, 72 h; at 44.8 µM (top of the series) unless noted
# Procedure, shortened: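 72 hr, 37 degree celsius; NPC 8-pt / MIPE 11-pt dose response; compound pinned in DMSO; CellTiter-Glo, 10 min RT, luminescence; normalized to no-cell and DMSO controls.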
# Further: nearly all actives have a fitted effect of over 60% in size.
smiles,measurement,setting,value
Clc1ccc(Nc2nc3ccccc3c3nc(C4CCCCC4)[nH]c23)cc1Cl,Potency,HEK293,11.6 µM (active)
same,Potency,NIH3T3,20.6 µM (active)
Cc1nc(NC(=O)N2CCCC2C(N)=O)sc1-c1ccnc(C(C)(C)C(F)(F)F)c1 (stereo unspecified),Potency,HEK293,10.3 µM (active)
same,Potency,HaCat [1],2.31 µM (active)
same,Potency,NIH3T3,9.2 µM (active)
CCC1C(=O)N(C)c2cnc(Nc3ccc(C(=O)NC4CCN(C)CC4)cc3OC)nc2N1C1CCCC1 (stereo unspecified),max response,HEK293,-124%
same,Potency,NIH3T3,7.31 µM (active)
CC1CCCC(O)CCC/C=C/c2cc(OS(=O)(=O)O)cc(O)c2C(=O)O1 (stereo unspecified),max response,HEK293,-20.5%
same,max response,HaCat [1],0.348%
same,outcome,NIH3T3,inactive
CC(C)S(=O)(=O)NC[C@@H]1CC(c2ccc(N3CCCC3)c(F)c2)=NO1,Potency,HEK293,14.6 µM (active)
same,max response,HaCat [1],-20.2%
same,max response,NIH3T3,-14.9%
CN(C)Cc1ccc(-c2cnn3c(-c4cccc(NC(=O)c5cccc(C(F)(F)F)c5)c4)ccnc23)cc1,Potency,HEK293,7.31 µM (active)
same,Potency,NIH3T3,16.4 µM (active)
CO[C@H]1C[C@@H]2CC[C@@H](C)[C@@](O)(O2)C(=O)C(=O)N2CCCC[C@H]2C(=O)O[C@H]([C@@H](C)C[C@@H]2CC[C@@H](O)[C@H](OC)C2)CC(=O)[C@H](C)/C=C(\C)[C@@H](O)[C@@H](OC)C(=O)[C@H](C)C[C@H](C)/C=C/C=C/C=C/1C,Potency,HEK293,0.0073 µM (active)
same,max response,HaCat [1],-8.22%
same,max response,NIH3T3,-0.671%
CNC(=O)COC(=O)N1CCC(CCc2ccc(Cl)cc2)CC1,Potency,HEK293,14.6 µM (active)
same,outcome,HaCat [1],inactive
same,max response,NIH3T3,-13%
same,outcome,HACAT [2],inactive
C=C1C(=O)O[C@@H]2C3=C(C)CCC[C@]3(C)CC[C@@]12O,Potency,HEK293,8.2 µM (active)
same,Potency,NIH3T3,14.6 µM (active)
CCC(C)(NC(=O)C(CCC(N)=O)NC(=O)C1CC(O)CN1C(=O)C(C)(C)NC(=O)C(C)(C)NC(=O)C(CC(C)C)NC(=O)CNC(=O)C(NC(=O)C(C)(C)NC(=O)C(C)(C)NC(=O)C(C)(C)NC(=O)C(Cc1ccccc1)NC(C)=O)C(C)C)C(=O)N1CC(O)CC1C(=O)NC(C)(C)C(=O)NC(CO)Cc1ccccc1 (stereo unspecified) (Ac-F[Aib][Aib][Aib]VGL[Aib][Aib][Hyp]Q[Iva][Hyp][Aib][Phe(ol)]; configuration not given here),max response,HEK293,-14.6%
same,outcome,HaCat [1],inactive
same,max response,NIH3T3,2.9%
same,outcome,HACAT [2],inactive [at 9.27 µM]
O=C(Nc1ccc(CN2CCOCC2)cc1)c1ccc(-c2cccc(Cl)c2)o1,Potency,HEK293,9.2 µM (active)
same,max response,HaCat [1],-23.4%
same,max response,NIH3T3,1.97%
CNC1CN(c2ccc3c(=O)c(C(=O)O)cn(-c4nccs4)c3n2)CC1OC (stereo unspecified),Potency,HEK293,1.06 µM (active)
same,Potency,HaCat [1],1.68 µM (active)
same,Potency,NIH3T3,0.211 µM (active)
CCCc1cc2c(N3CCN(C4=NCC(C)(C)S4)CC3)ncnc2s1,Potency,HEK293,5.8 µM (active)
same,outcome,HaCat [1],inactive
same,outcome,HACAT [2],inactive
COc1ccc(-c2ccc3c(N4CCOCC4C)nc(N4CCOCC4C)nc3n2)cc1CO (stereo unspecified),Potency,HEK293,0.146 µM (active)
same,Potency,HaCat [1],2.91 µM (active)
same,Potency,NIH3T3,0.231 µM (active)
O=C(O)c1ccc(N2C(=O)/C(=C/c3ccc(-c4ccc([N+](=O)[O-])cc4)o3)C=C2c2ccccc2)cc1,max response,HEK293,-3.48%
same,outcome,HaCat [1],inactive
same,outcome,HACAT [2],inactive
COc1cc(OC)c(NC(=O)c2ccc(Cc3cc4c(cc3C)C(C)(C)CCC4(C)C)o2)c(OC)c1,Potency,HEK293,20.6 µM (active)
same,max response,HaCat [1],3.56%
same,max response,NIH3T3,4.87%
CCn1c(-c2nonc2N)nc2c(C#CC(C)(C)O)ncc(OCC3CCCNC3)c21 (stereo unspecified),Potency,HEK293,0.82 µM (active)
same,outcome,HaCat [1],inactive
same,outcome,NIH3T3,inactive
same,outcome,HACAT [2],inactive
C[C@H](CN(C)C)Oc1nc(Nc2cc3cccc(Cl)c3cn2)cnc1C#N,Potency,HEK293,1.3 µM (active)
same,Potency,NIH3T3,2.06 µM (active)
Cc1nc2ccc(-n3ncc(C(=O)c4cc5ccccc5[nH]4)c3N)cc2[nH]1,Potency,HEK293,5.8 µM (active)
same,max response,HaCat [1],-16.7%
same,Potency,NIH3T3,9.2 µM (active)
CC(=O)O[C@H]1C[C@H](OC(C)=O)[C@]2(C)[C@H](CC[C@@]34O[C@@H]3C3=C(C)C(=O)O[C@@H]3C[C@H]42)C1(C)C,Potency,HEK293,5.63 µM (active)
same,outcome,HaCat [1],inactive
same,max response,NIH3T3,-18%
same,outcome,HACAT [2],inactive [at 17.4 µM]
c1cc(NCCc2c[nH]c3ccccc23)cc(Nc2ccncc2)c1,max response,HEK293,-111%
same,outcome,HaCat [1],inactive
same,max response,NIH3T3,-50.3%
same,outcome,HACAT [2],inactive
COc1cc([C@H]2O[C@H](c3cc(OC)c4c(c3)OCO4)[C@H](C)[C@H]2C)cc(OC)c1OC,Potency,HEK293,0.893 µM (active)
same,outcome,HaCat [1],inactive
same,outcome,HACAT [2],inactive [at 17.4 µM]
